# This is a sample that favours compounds with a hit; in the whole collection about 1.8% have one here.
# RPL19A-GFP yeast: modulators of TOR pathway RPL19A-GFP in S. cerevisiae; S. cerevisiae RPL19A-GFP strain, flow cytometry, 3 h; stronger effect = lower value; percent response vs DMSO, % at 10 µM; AID 2025; hit rate 0.3% among 330,000;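 active = percent response vs DMSO below 50%; inconclusive = fewer than 70 events counted for the yeast strain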;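 also: median channel GFP fluorescence of the barcoded RPL19A-GFP strain; ratio of sample median GFP to plate DMSO average so 100% = DMSO; lower means less RPL19A-GFP as with rapamycin TOR inhibition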
# AGP1 TOR yeast: yeast TOR pathway AGP1-GFP modulation. GFP response vs DMSO, % at 10 µM. hit rate 0.02% among 320,000. S. cerevisiae AGP1-GFP multiplex flow cytometry, 3 h; GFP as percent of DMSO wells;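 active = GFP response relative to DMSO above a set limit, near screen average plus 3 SD, cut at about 150% in these data; inconclusive = fewer than 70 cells counted for the yeast strain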;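 also: median GFP channel fluorescence of the gated AGP1 strain per well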
# Myeloid diff 2: compounds promoting myeloid differentiation. ER-HoxA9 myeloid progenitors, lysozyme-GFP differentiation, flow cytometry. calls only at 10 µM. hit rate 1% among 360,000. AID 624256;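 active = normalized GFP-positive differentiation at or above the plate's own cutoff, the solvent-only control mean plus 3 SD; inconclusive = no clear call, values can overlap the other calls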;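 also: cells exposed to compound for four days before flow analysis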
# LAP4 TOR yeast: yeast TOR pathway LAP4-GFP modulation; S. cerevisiae LAP4-GFP multiplex, flow cytometry GFP, 3 h; median GFP as percent of DMSO wells; GFP response vs DMSO, % at 10 µM; hit rate 0.34% among 320,000; AID 2023;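 active = GFP response vs DMSO above a set limit, about the screen mean plus 3 SD, cut at about 150% in these data; inconclusive = under 70 cell events counted for the yeast strain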
# CIT2 TOR yeast: modulators of TOR pathway CIT2-GFP in S. cerevisiae; GFP response vs DMSO, % at 10 µM; hit rate 0.065% among 320,000; S. cerevisiae CIT2-GFP strain, flow cytometry, 3 h; 100 means same as DMSO wells;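 active = GFP response relative to DMSO above a set limit, near the screen mean plus 3 SD, cut at about 150% in these data; inconclusive = Fewer than 70 cells measured for a yeast strain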;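 also: ratio of well median GFP fluorescence to mean of DMSO wells on the plate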
# MEP2-GFP yeast: yeast TOR pathway MEP2-GFP modulation | S. cerevisiae MEP2-GFP strain, flow cytometry GFP, 3 h; 100% = DMSO control level | GFP response vs DMSO, % at 10 µM | hit rate 0.51% among 330,000;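 active = GFP response versus DMSO above a set limit, roughly screen mean plus 3 SD, cut at about 180% in these data; inconclusive = fewer than 70 cells counted for a yeast strain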;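 also: median GFP fluorescence of the barcode-gated MEP2-GFP cells per well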
# The depositor's hits bear a star; i = inactive; ? = inconclusive; / = no result shown; + = active, no number; [ ] = another dose, or the depositor's remark.
SMILES,RPL19A-GFP yeast,AGP1 TOR yeast,Myeloid diff 2,LAP4 TOR yeast,CIT2 TOR yeast,MEP2-GFP yeast
Cc1ccc(/C=C2\SC(=S)N(CCCC(=O)N3CCOCC3)C2=O)cc1,100.6,92.2,+,70.0,115.8,85.1
Cc1ccc(NC(=O)c2cccc3cccnc23)cc1,48.7*[may fluoresce violet],?,i,75.1,?,603.3*[may fluoresce violet]
CCOc1ccc(/C=C2\SC(=S)N(CCC(=O)Nc3ccccc3C(=O)O)C2=O)cc1,104.0,103.6,+,93.3,103.7,103.6
O=C(CN1C(=O)NC2(CCCC2)C1=O)N1CCN(S(=O)(=O)c2cccc(C(F)(F)F)c2)CC1,95.1,107.5,i,109.8,92.8,101.3
ON=Cc1ccnc2ccccc12,/,/,i,/,/,/
O=C(c1ccc(S(=O)(=O)Cc2cc(F)ccc2F)c([N+](=O)[O-])c1)N1CCCCC1,104.8,98.6,+,94.7,116.6,106.2
CC1CN(Cc2nc3c(c(=O)[nH]c(=O)n3C)n2CCN2CCOCC2)CC(C)O1 (configuration not stated),112.3,105.5,i,102.2,92.8,112.5
O=C(NCCc1ccc(Cl)cc1)C1CCCN1C(=O)Nc1ccc(F)cc1 (configuration not stated),100.7,100.5,i,84.7,95.5,93.9
C/C(=N\NS(=O)(=O)c1ccc(C)cc1)c1cc2ccccc2oc1=O,96.2,92.0,i,95.5,103.0,95.4
CCN(CC)c1ccc(C=C(c2nnnn2-c2ccccc2)c2nnnn2-c2ccccc2)cc1,100.2,97.8,i,95.0,102.6,99.8
CC1(C)CC(NC(=O)C(=O)NCCc2ccccc2)CC(C)(C)N1,92.1,106.1,i,109.5,92.0,96.0
CCCCN1CNC(=S)N(c2ccc(C(=O)OCC)cc2)C1,104.6,100.7,i,101.7,98.9,103.5
CN(C)N=C1c2cc(S(=O)(=O)N3CCOCC3)ccc2-c2ccc(S(=O)(=O)N3CCOCC3)cc21,46.8*[may fluoresce violet],?,i,87.5,?,269.4*[may fluoresce violet]
CC1CCN(c2ccc3c(c2)S(=O)(=O)c2cccc(C(=O)NCc4ccc(F)cc4)c2C3=O)CC1,96.9,95.8,i,101.1,100.7,90.7
CC(=O)c1c(C)n(C)c2ccc(OC(=O)c3ccco3)cc12,100.5,96.2,+,110.6,91.9,106.8
O=C1N(S(=O)(=O)c2ccccc2F)C(=O)C2(CCCC2)N1S(=O)(=O)c1ccccc1F,98.6,98.6,i,92.0,101.6,101.3
COc1ccc(C(=O)C[n+]2ccc(-c3nnc4n3CCCCC4)cc2)cc1,102.0,98.2,i,101.2,96.3,103.5
Cc1nn(CC(=O)c2ccc(Cl)cc2Cl)c(C)[n+]1N,104.1,99.7,i,98.5,95.8,107.0
O=C(O)C1CC=CCC1C(=O)N1CCN(c2nc(-c3ccccc3Cl)c3cc(Br)ccc3n2)CC1 (configuration not stated),75.3,13.5,i,97.3,?,191.9*[may fluoresce violet]
Cc1ccc(S(=O)(=O)/N=C(\N)Nc2nc(C)c3ccc(C)cc3n2)cc1,102.2,106.6,i,108.4,100.3,105.1
O=C(c1cccs1)N1CCCC(N2CCN(c3ccc(F)cc3)CC2)C1 (configuration not stated),98.8,96.9,i,82.4,100.8,91.0
COc1ccc(S(=O)(=O)N2CCc3ccccc32)cc1C(=O)Nc1cccnc1,99.8,100.6,i,97.1,90.5,100.5
CC[C@]12c3[nH]c4ccccc4c3CCN1C(=O)C(CC(=O)NCCc1ccccn1)C[C@@H]2C(=O)N1CCN(C(=O)C2CC2)CC1 (some centres not stated),93.9,77.3,i,83.0,87.9,101.5
O=C(NCCc1nnc2ccc(NCc3ccccc3Cl)nn12)c1ccccc1,101.4,100.5,i,102.6,102.0,105.7
C=CCn1nnnc1SCC(=O)Nc1cccc(C(F)(F)F)c1,105.0,109.3,+,120.9,107.6,114.4
SMILES,RPL19A-GFP yeast,AGP1 TOR yeast,Myeloid diff 2,LAP4 TOR yeast,CIT2 TOR yeast,MEP2-GFP yeast
CC(=O)c1cc(C(=O)Nc2ccc3ccccc3c2)c(C)o1,92.8,103.2,i,92.3,89.5,90.4
O=c1cnnc(Nc2cccc(F)c2)[nH]1,100.2,100.8,+,104.9,92.9,94.6
COc1ccc(-n2c(O)c(/C=N/NS(=O)(=O)c3cc(C)ccc3C)c3ccccc3c2=O)cc1OC,107.3,106.9,+,106.2,112.2,118.8
CC(=O)c1cccc(OCc2cc(C(=O)N3CC4C[C@@H]5CC3C[C@H](C4)C5)no2)c1,95.2,97.6,i,96.9,95.6,96.0
Cc1nc(S/C(=C/c2ccc(-c3cccc(Cl)c3)o2)C(=O)O)n[nH]1,89.4,89.2,+,95.5,83.6,99.6
COCCCNC(=O)C[C@H]1C[C@H](C(=O)N(C(C)C)C(C)C)[C@@]2(C)c3[nH]c4cc(-c5ccco5)ccc4c3CCN2C1=O,/,/,i,/,/,/
O=C(CCCCCn1c(=S)[nH]c2ccc(N3CCOCC3)cc2c1=O)NC1CCN(Cc2ccccc2)CC1,95.8,102.5,i,97.3,96.2,91.4
O=C(OCc1ccc(F)cc1)c1ccc2c(c1)-c1ccccc1C2=O,43.3*[may fluoresce violet],/,i,95.7,?,263.1*[may fluoresce violet]
CCOc1ccc(N(C)c2ccc(/C=C3/SC(=S)NC3=O)cc2)cc1,100.3,95.5,i,87.4,97.0,99.1
Cn1cnnc1SCC(=O)N1CCc2ccccc21,97.2,99.4,i,98.3,96.2,110.1
OCc1ccccc1SSc1ccccc1CO,89.4,95.7,i,192.2*,101.5,89.5
COc1ccc(/C(C)=N/NC(=O)c2nc(C)cc(C)n2)cc1,39.8*[may fluoresce violet],/,i,94.6,?,670.3*[may fluoresce violet]
COc1ccccc1NC(=O)N(C)C[C@H]1OCc2cn(nn2)CCCC(=O)N([C@@H](C)CO)C[C@@H]1C,/,/,i,/,/,/
C#CCOCCOCCOCCNc1nc(N2CCN(C(=O)CCCCCCCCCCNC(=O)[C@H]([C@@H](C)CC)n3cc(CCCCCN)nn3)CC2)nc(N2CCN(C(=O)CCCCCCCCCCNC(=O)[C@@H]([C@H](C)O)n3cc(C)nn3)CC2)n1,88.5,75.0,?,120.8,62.7,91.3
Cn1c(=O)oc2cc(S(=O)(=O)NCC3CCCO3)ccc21 (configuration not stated),95.3,91.8,+,96.1,/,98.1
CCn1c(Cc2ccccc2)nnc1SCC(=O)c1cccc([N+](=O)[O-])c1,104.5,108.0,i,107.6,105.3,111.5
CC1CN(S(=O)(=O)c2ccc(C(=O)O)cc2)CC(C)O1 (configuration not stated),99.0,104.2,i,96.9,91.2,100.8
COc1ccccc1NC(=O)c1ccc([N+](=O)[O-])o1,98.7,95.2,/,158.8*,89.0,86.3
CC(=O)Nc1ccc(S(=O)(=O)Nc2cc3c(cc2C(C)=O)OCO3)cc1,50.6,?,i,82.6,?,465.6*[may fluoresce violet]
Cc1ccc(NC(=O)N2CCC(NC(=O)c3ccco3)CC2)cc1,105.6,95.3,+,81.9,110.2,101.8
CC(C)Nc1nc(-c2ccccc2)nnc1-c1ccccc1,65.5,168.4*,i,156.9*,136.2,795.3*
Cc1ccc(C)c(OCCC(=O)OCC(=O)Nc2cc(S(=O)(=O)N3CCCCC3)ccc2C)c1,106.7,112.1,i,132.1,110.8,117.6
CC(C)C(=O)NC(=S)/C=C1/N(C)c2ccccc2C1(C)C,93.3,108.4,+,118.6,103.4,101.5
